Assay results from PubChem BioAssay (Tox21).
Inconclusive results are not listed. A call without a number means that no potency is given here. A structure can be active in one record and inactive in another. Active and inactive are the calls of the source. Calls follow the shape of the dose curve; as a rule, active = well fitted cell-killing curve with a large enough effect in the repeat runs; inconclusive = weak or mixed curves; inactive = flat fitted curve, though single readings scatter.

Assay: qHTS RealTime-Glo MT Cell Viability Assay in HepG2 cells - 16 hour (AID 1224885); also: nearly all actives have a fitted effect of over 50% in size
Conditions: RealTime-Glo luminescence; series mostly up to 76.8 µM
Description: U.S. Tox21 Program National Center for Advancing Translational Sciences [NCATS] NIH Chemical Genomics Center [NCGC] U.S. Environmental Protection Agency [EPA] National Institutes of Environmental Health Sciences [NIEHS] National Toxicology Program [NTP] U.S. Food and Drug Administration [FDA] Tox21 Assay Overview: Measure of cell viability is critical in the cell-base assay. Analysis of cell viability is necessary for the characterization of cell responses to cytotoxic drugs and environmental stress. A RealTime-Glo MT Cell Viability Assay to monitor cell viability in real time of continues cell culture during 40 hours of compound treatment was used to screen Tox21 10K library compounds in HepG2 cells. The RealTime-Glo MT Cell Viability Assay is a nonlytic, homogeneous, bioluminescent method to measure cell viability in real time using a simple, plate-based method. The assay involves adding NanoLuc luciferase and a cell-permeant prosubstrate to cells in culture. Viable cells reduce the proprietary prosubstrate to generate a substrate for NanoLuc luciferase. This substrate diffuses from cells into the surrounding culture medium, where it is rapidly used by the NanoLuc Enzyme to produce a luminescent signal. The signal correlates with the number of viable cells, making the assay well suited for cytotoxicity studies.
Tox21 Assay Protocol Summary: The mixture of HepG2 cell suspension and reagents were dispensed at 600cells/6 ul/well in 1536-well tissue culture treated black solid bottom plates using a Multidrop dispenser. After the assay plates were incubated at a 37 C/5% CO2 incubator for 5 hours, 23 nL of compounds dissolved in DMSO, positive and negative controls was transferred to the assay plate by a pintool work station. The plates were incubated at 37 C for 40 hours. The luminescence intensity were measured at 0h, 8h, 16h, 24h, 32h and 40h time points using ViewLux plate reader during compound treatment.
Potency is read from the fitted curve at half-maximal effect.

Compound	Potency
CCCCCCOC(=O)c1ccc(O)cc1	inactive
CCC(C)(C)C1CCCCC1OC(C)=O (stereo not given)	inactive
CSc1cnc(C)cn1	inactive
[Cl][Au]([Cl])[Cl]	15.5 µM (active)
Nc1ccc2cc(S(=O)(=O)O)cc(O)c2c1N=Nc1ccccc1C(F)(F)F	inactive
CC1(C)CCC(C)(C)c2cc(C(=O)Nc3ccc(C(=O)O)cc3)ccc21	inactive
C[C@@H](NCCCc1cccc(C(F)(F)F)c1)c1cccc2ccccc12	21.3 µM (active)
Clc1ccccc1C(c1ccccc1)(c1ccccc1)n1ccnc1	24.5 µM (active) and inactive
CCN(C(=O)N(CC)c1ccccc1)c1ccccc1	inactive
CN(C)C(=O)C1(N2CCCCC2)CCN(CC[C@@]2(c3ccc(Cl)c(Cl)c3)CN(C(=O)c3ccccc3)CCO2)CC1	36.3 µM (active)
CN(C)[C@@H]1C(=O)C(C(N)=O)=C(O)[C@@]2(O)C(=O)C3=C(O)c4c(O)ccc(Cl)c4[C@@H](O)[C@H]3C[C@@H]12	inactive
CCCCCCCC[N+](CCCCCCCC)(CCCCCCCC)CCCCCCCC	24.5 µM (active)
Nc1ccccc1O	inactive
CCCCCCCCCCCC(=O)NCCCN(C)C	49 µM (active)
NNC(=O)c1cccc(C(=O)NN)c1	inactive
Clc1ccc2nsnc2c1NC1=NCCN1	inactive
C=C(C)C(=O)OCC[N+](C)(C)C	inactive
CCCCN(CCCC)C(=O)N(CCCC)CCCC	inactive
CCCCN1CCCC[C@H]1C(=O)Nc1c(C)cccc1C	inactive
CC(C)C(C)(C)C(C)(C)C(C)(C)S	inactive

Compound	Potency
Cc1oc(-c2ccccc2)nc1CCC(=O)c1ccc(CC2SC(=O)NC2=O)cc1 (stereo not given)	inactive
O=Cc1cc(O)ccc1Br	inactive
CCCCCCCCCCCCCC[P+](CCCC)(CCCC)CCCC (tested in a mixture with another compound)	19.6 µM (active)
C=CC(=O)OCCn1c(=O)n(CCOC(=O)C=C)c(=O)n(CCOC(=O)C=C)c1=O	15.5 µM (active)
O=C(Nc1ccc(Oc2ccc(Cl)cc2)c(Cl)c1)c1cc(I)cc(I)c1O	inactive
Oc1ccc(N=Nc2ccccc2)cc1	inactive
O=c1cccccc1O	inactive
N#CSc1ccc(N)c([N+](=O)[O-])c1	inactive
Cc1cccc(S(=O)(=O)O)c1C	inactive
C/C=C(\C)C(=O)OCc1ccccc1	inactive
O=C(Nc1cccc([N+](=O)[O-])c1)c1cc2ccccc2cc1O	inactive
C1CCCC1	inactive
O=c1c(-c2ccccc2)c1-c1ccccc1	19 µM (active)
OCc1c[nH]c2ccccc12	inactive
Cc1cc(O)c(C(C)(C)C)cc1C(C)(C)C	43.6 µM (active)
O=c1[nH]cnc2nc[nH]c12	inactive
CC[C@H]1O[C@]2(CC[C@@H]1C)C[C@@H]1C[C@@H](C/C=C(\C)C[C@@H](C)/C=C/C=C3\CO[C@@H]4[C@H](O)C(C)=C[C@@H](C(=O)O1)[C@]34O)O2	43.3 µM (active)
CSc1ccc(/C=C2/C(C)=C(CC(=O)O)c3cc(F)ccc32)cc1	inactive
CCCCN(CCCC)c1ccc(C(=O)c2ccccc2C(=O)O)c(O)c1	inactive
O=C1CCCc2c1cc1ccc3cccc4ccc2c1c34	inactive
